# In all, about 310,000 compounds went through this assay and about 14,000 (4.5%) showed an effect of 50% or more. The effect is printed as a negative number. Shown is part of a subset that was picked to be rich in strong results.
# Molecular target: human ether-à-go-go-related gene (hERG) potassium channel (human, UniProt Q12809)
# Assay: primary screen, population patch clamp on CHO cells stably expressing hERG; higher = less effect of the substance
# 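Further: peak tail current of the secondary pulse compared with the same well before compound.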
# human ether-à-go-go-related gene (hERG) potassium channel, sequence (Q12809 whole entry, looked up): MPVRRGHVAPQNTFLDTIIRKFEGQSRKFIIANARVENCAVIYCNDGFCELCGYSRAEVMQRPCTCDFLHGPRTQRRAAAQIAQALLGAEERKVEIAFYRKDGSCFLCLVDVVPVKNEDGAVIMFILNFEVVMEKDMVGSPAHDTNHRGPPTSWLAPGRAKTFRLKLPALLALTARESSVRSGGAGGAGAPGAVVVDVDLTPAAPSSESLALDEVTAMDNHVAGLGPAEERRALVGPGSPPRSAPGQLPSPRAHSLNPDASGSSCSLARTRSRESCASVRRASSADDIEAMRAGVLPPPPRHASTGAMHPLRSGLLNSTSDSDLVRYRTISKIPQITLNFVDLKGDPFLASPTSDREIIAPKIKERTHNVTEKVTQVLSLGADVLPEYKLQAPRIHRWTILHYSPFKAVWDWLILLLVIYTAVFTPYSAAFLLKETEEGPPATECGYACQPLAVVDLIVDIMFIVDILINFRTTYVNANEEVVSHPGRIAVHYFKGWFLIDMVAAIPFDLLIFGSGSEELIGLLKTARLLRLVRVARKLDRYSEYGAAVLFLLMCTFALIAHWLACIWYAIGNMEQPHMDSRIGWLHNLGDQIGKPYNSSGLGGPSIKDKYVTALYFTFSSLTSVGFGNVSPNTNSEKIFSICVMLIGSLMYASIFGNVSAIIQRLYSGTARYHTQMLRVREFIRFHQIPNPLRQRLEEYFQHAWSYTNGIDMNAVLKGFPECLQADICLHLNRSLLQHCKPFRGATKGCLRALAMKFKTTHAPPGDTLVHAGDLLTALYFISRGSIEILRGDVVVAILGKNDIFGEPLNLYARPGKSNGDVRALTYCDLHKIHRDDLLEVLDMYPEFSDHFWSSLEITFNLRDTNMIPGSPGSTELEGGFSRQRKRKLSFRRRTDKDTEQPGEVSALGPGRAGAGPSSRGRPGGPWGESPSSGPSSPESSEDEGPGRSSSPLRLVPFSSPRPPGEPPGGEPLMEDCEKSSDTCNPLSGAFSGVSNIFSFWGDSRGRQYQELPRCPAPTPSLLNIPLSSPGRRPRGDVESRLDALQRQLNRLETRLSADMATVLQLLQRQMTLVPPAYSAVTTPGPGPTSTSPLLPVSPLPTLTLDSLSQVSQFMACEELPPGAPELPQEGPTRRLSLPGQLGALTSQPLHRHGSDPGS
row,Structure (SMILES),"hERG current change (%, negative = inhibition) at 10uM [%]"
1,O=C(CSc1nnc(SCc2ccccc2)s1)N/N=C/c1ccc(Cl)cc1Cl,-5.88
2,CC1CCCN(CCOc2cccc(Oc3ccccc3)c2)C1.O=C(O)C(=O)O (stereo not shown),-64.7
3,O=C(NC1CCS(=O)(=O)C1)c1ccc(S(=O)(=O)N2CCCCC2)cc1 (stereo not shown),1.86
4,O=C(Nc1c(F)cc(F)cc1Br)c1cccnc1,8.61
5,Cc1cccc(C)c1-n1c(C)cc(/C=N/NC(N)=S)c1C,15.6
6,CC(C)C[C@H](NC(=O)c1nc[nH]c1C(=O)N1CC[NH2+]CC1)C(=O)OCc1ccccc1.[Cl-],20.5
7,Cc1cccc(NC(=S)N(CCN2CCOCC2)Cc2cc3cc4c(cc3[nH]c2=O)OCCO4)c1,-3.3
8,COCCOc1cc(N)c(Cl)cc1Cl,15.5
9,CC(C)(C)NC(=O)C(c1ccc(F)cc1)N(Cc1ccccc1Cl)C(=O)c1ccn[nH]1 (stereo not shown),25.6
10,Cc1cccc(NC(=O)c2ccco2)c1C,22.4
11,O=C(c1cc2cc([N+](=O)[O-])ccc2oc1=O)N1CCN(c2ncccn2)CC1,-0.285
12,O=C(NS(=O)(=O)Nc1ccccn1)c1c[nH]c2ccccc12,15.4
13,C/C(=N/Nc1ccc(F)cc1)c1ccc(Cl)s1,8.69
14,CC1(C)CC(NC(=O)c2cc(Cl)ccc2Cl)CC(C)(C)N1,-1.21
15,CCOC(=O)C1(CCCc2ccccc2)CCN(S(C)(=O)=O)CC1,-8.15
16,CC12CCC(=O)N1C(C(=O)Nc1ccc(F)cc1)CS2 (stereo not shown),12.4
17,O=C(N/C(=C/C=C\c1ccccc1)C(=O)N1CCOCC1)c1ccc(Br)cc1,-64.1
18,CC(C)C(=O)Nc1cccc(NC(=O)c2cccc(F)c2)c1,5.16
19,CSc1ccc(-c2nc(CN3CCCCC3c3cccnc3)c(C)o2)cc1 (stereo not shown),-19.8
20,CCOC(=O)N1CCN(c2ccc(S(=O)(=O)N(Cc3ccccc3)Cc3ccccc3)cn2)CC1,-4.41
21,COC(=O)c1ccc2c(c1)C(C)(C)C(/C=C/c1ccc(OC)c(OC)c1OC)=[N+]2C.[I-],-2.88
22,Cl.O=C(CN1CCCC1)Nc1cccc(Cl)c1,-3.66
23,CC(=O)Nc1ccn(-c2ccccc2)n1,8.89
24,CC12CCC(=O)N1C(C(=O)OCc1c(Cl)cccc1Cl)CS2 (stereo not shown),-4.54
25,Cc1ccc(-n2nc3c(=O)n(CCCC(=O)NCc4cccc(F)c4)nc(C)c3c2C)cc1,-21.7
26,CCc1ccccc1NC(=O)Cc1cn(C)c2ccccc12,3.59

row,Structure (SMILES),"hERG current change (%, negative = inhibition) at 10uM [%]"
1,COc1cccc(CNc2nc3ccccc3n2CCN2CCCCC2)c1OC,-63.6
2,CCOC(=O)C1CCN(C(=O)c2cc3c(s2)-c2ccccc2OC3)CC1,-38.9
3,CCc1ccc(CN2CCC(C(=O)Nc3cccc(-c4nnc(C)s4)c3)CC2)o1,-33.6
4,O=C1Nc2ccccc2C1(O)c1ccccc1O (stereo not shown),34.6
5,COc1ccc(CCNCc2ccccc2)cc1.O=C(O)C(=O)O,-23.9
6,CCCOC(=O)c1cccc(NC(=O)COc2ccc([N+](=O)[O-])cc2)c1,-26.9
7,CCOc1ccc(OCc2cccc(C(=O)Nc3ccc(CN4CCCCC4)cc3)c2)cc1,-63.2
8,CCN(CC)CCNCC(O)(c1ccc(Cl)cc1)c1ccc(Cl)cc1,-82.4
9,O=C(CN1CCN(Cc2ccc3c(c2)OCO3)CC1)Nc1ccc(N2CCOCC2)cc1,-6.54
10,O=C(COC(=O)c1cccc(O)c1)NC(=O)Cc1ccccc1,3.25
11,N#Cc1ccc(Oc2cc(C(F)(F)F)nc(-c3ccccn3)n2)cc1,5.26
12,CCC(=O)N1CCN(c2ccc(NC(=O)COc3cccc(C)c3C)cc2)CC1,-12
13,COCCN1CC(C(=O)NCc2ncccc2C)CCC1=O (stereo not shown),22.6
14,COCCn1c(-c2ccccc2)nc(=S)c2c1CC(C)(C)OC2,-11.5
15,CN(C)c1ccc(NC(=S)c2ccc3ccccc3n2)cc1,12.2
16,Cc1ccnc(NS(=O)(=O)c2cccc([N+](=O)[O-])c2)c1,0.0315
17,CC(=O)O[C@@H]1[C@H](OC(=O)CC(C)C)c2c(ccc3ccc(=O)oc23)OC1(C)C,-67.2
18,C/C=C/c1ccc(OCCCCOc2ccc(OC)cc2)c(OC)c1,-7.09
19,CC1(C)CC(=O)C=C(NCCN2CCNCC2)C1,-2.18
20,CN(CCCNC(=O)c1cccn2c(=O)c3ccccc3nc12)Cc1ccccc1,-74.1
21,OCC1(CCOc2ccccc2)CCN(CCCn2cccn2)CC1,-73.1
22,Cc1ccc(S(=O)(=O)N/N=C\c2ccc(Cl)c([N+](=O)[O-])c2)cc1,18.4
23,COCCn1c(SCC(=O)Nc2cc(C(C)(C)C)nn2-c2ccccc2)nnc1-c1ccncc1,-60
24,Cc1csc2ncc(C(=O)N3CCc4ccccc43)c(=O)n12,15.1
25,CCc1noc(C)c1C(=O)NNC(=O)c1nn(C)c(=O)c2ccccc12,-50.2
26,CCOc1ccc(/C=C2\SC(=S)N(CCC(=O)O)C2=O)cc1,3.03

# Reference: PMC4336329 (PLoS ONE, 2015)
